# Screens from PubChem.
# In the library only some 3% were active in any assay of this set; here they are far more common.
# KCNH2 3.1 inh: KCNH2 3.1 (human) potassium channel inhibition; 0.95% of 340,000 active; activity change, % (tested at about 1.8 µM); U2OS KCNH2 3.1, thallium flux FluxOr; stronger effect = lower value;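 active = maximum activity change below -70%; inconclusive = maximum activity change from -70% to -50%; inactive = maximum activity change above -50%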;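 also: thallium influx rate constant from kinetic fluorescence after stimulation buffer; % is scaled to controls: 0 for no effect and ±100 for the full control effect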
#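 Thallium flux read-out: FluxOr dye with Red40 quencher in HBSS/HEPES, 45 min at RT. Rate constants from kinetic reads were normalized to positive and negative DMSO controls. Cells: U2OS virally expressing the 3.1 isoform.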
# LDHA block: inhibitors of human lactate dehydrogenase A; P00338; purified LDHA, NADH/diaphorase-resazurin fluorescence; stronger effect = lower value; activity change, % (values are at about 110 or 230 µM); 0.15% of 480,000 active; AID 1347041; in the data active = activity change below about -30%; inconclusive = mostly about -25% to -30%;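 also: plate controls were DMSO wells for no effect and wells without enzyme for full effect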
#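 Remaining NADH was detected by diaphorase (0.133 mg/mL) converting 37 µM resazurin to fluorescent resorufin, read at 0 and 20 minutes. The preceding 5-minute room-temperature reaction used 2 nM LDHA, 0.2 mM sodium pyruvate and 0.06 mM NADH at pH 7.4.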
# ClpP mod: qHTS Assay for Activators of ClpP | ATP-dependent Clp protease proteolytic subunit (Bacillus subtilis (strain 168)), P80244 | purified B. subtilis ClpP, FRET peptide cleavage, 20 min | Potency, µM (titrated, usually from 57.5 µM), inactives show at the top dose activity change, negative = active | 1.9% of 340,000 active | AID 651965, 2013; active = well fitted falling curve with a large enough effect; inconclusive = small, poorly fitted or top-dose-only effect; inactive = no such curve, though single readings can be large or run the other way; also: potency is read from the fitted curve at half-maximal effect; the source files actives as falling curves though it sought activators and does not explain the sign; nearly all actives have a fitted effect of over 65% in size
# Target sequence (P80244 whole entry, looked up): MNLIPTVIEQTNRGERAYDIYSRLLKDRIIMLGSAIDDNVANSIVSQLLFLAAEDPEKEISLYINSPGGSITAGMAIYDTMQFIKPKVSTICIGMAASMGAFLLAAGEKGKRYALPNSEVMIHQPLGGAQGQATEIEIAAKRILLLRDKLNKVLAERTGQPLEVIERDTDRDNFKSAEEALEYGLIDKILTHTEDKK
#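 Purified B. subtilis ClpP, 10 microg/mL final in Tris/HCl pH8 with KCl, BSA, glycerol and Tween-20, cleaved an Abz/nitrotyrosine-quenched decapeptide. Fluorescence (ex 320, em 430) was read at 0 and 20 min at room temperature. Delta was normalized to 5.8 microM ADEP and DMSO/no-enzyme controls.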
# Chronic BCR inh: inhibitors of chronic active B-cell receptor signaling; Potency, µM (doses to about 46.1 µM), inactives show at the highest dose activity change, negative = inhibition, actives largely listed as inhibitors; 0.05% of 340,000 active; ABC-DLBCL IkBa-CBG/CBR reporter, luminescence ratio, 4 h; active = well fitted inhibition curve with a large enough effect in the signal ratio, with a control signal flat, not every such curve was filed as active; inconclusive = small, poorly fitted or top-dose-only effect, or effect the other way, or a change in a side signal; the % refers to the signal ratio;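 also: potency is read from the fitted curve at half-maximal effect; plate controls were basal doxycycline-induced cells for no effect and cells given 10 µM MG132 for full effect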
#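 Doxycycline induced both beetle luciferases in TMD8 lymphoma cells; IKK-driven degradation limits the IkappaBalpha-fused green signal, while red luminescence normalises for cell number and nonspecific effects. Compounds tested up to 46 uM, 4 hrs.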
# 12-LOX inh: blocks human arachidonate 12S-lipoxygenase; Potency, µM (highest dose often 108 µM), inactives show at the top dose activity change, negative = inhibition, usual class: inhibitors; P18054; purified 12hLO, xylenol orange hydroperoxide absorbance; AID 1671190; 1.1% of 580,000 active; active = well fitted inhibition curve with a large enough effect; inconclusive = small, poorly fitted or top-dose-only effect, or another doubt; inactive = no such curve, though single readings can be large or run the other way; also: potency is read from the fitted curve at half-maximal effect; % is scaled to controls: 0 for no effect and ±100 for the full control effect
#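 Hydroperoxide product was detected by ferrous iron/xylenol orange as the 573 to 405 nm absorbance ratio. Arachidonic acid at 40 uM (final) was turned over for 30 min at room temperature by 150 nM human 12hLO, pH 7.0 Hepes buffer, after 15 min compound preincubation.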
# hERG WT inh: blocks the wildtype human KCNH2 potassium channel | 0.37% of 340,000 active | Q12809 | U2OS, BacMam KCNH2, thallium flux FluxOr; stronger effect = lower value | activity change, % at 1.84 µM;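 active = maximum activity change below -70%; inconclusive = maximum activity change between -70% and -50%; inactive = maximum activity change above -50%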; also: % is scaled to controls: 0 for no effect and ±100 for the full control effect
#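 U2OS cells transduced with wild-type KCNH2 virus are loaded with FluxOr dye for 45 min, and thallium flux is measured in kinetic reads before and after stimulation buffer. Rate constants are normalized to DMSO controls.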
# Numbers without * were called inactive; i = inactive; u = inconclusive; x = not tested or not shown; [ ] = dose if it differs, or a comment.
SMILES,KCNH2 3.1 inh,LDHA block,ClpP mod,Chronic BCR inh,12-LOX inh,hERG WT inh
O=[N+]([O-])c1cccc(-c2n[nH]c(=S)n2-c2ccc(Br)cc2)c1,2.8,-31.8*,x,4.7%,u,4.2
CCOC(=O)C1(CCCc2ccccc2)CCN(Cc2cnc(C)s2)CC1,-23.2,-13.5,x,2.2%,2.1%,-91.5*
CCc1ccc2nc(N(CCCN(C)C)C(=O)c3ccc(C(=O)c4ccccc4)cc3)sc2c1,-88.9*,1.6,-1.2%,1.0%,u,0.3
CCOc1cc(C(=O)O)cc(-c2ccccc2)c1OC,x,1.2,x,x,-9.9%,x
CCc1ccc(C2CC(=O)N3CN(Cc4ccccc4)CSC3=C2C#N)cc1 (centres undefined),x,57.2,x,x,3.16µM*,x
CN(Cc1nc2ccccc2n1C(F)F)S(=O)(=O)c1ccccc1,x,10.4,x,x,31.0%,x
CCOc1ccccc1NC(=O)Nc1ccc2nc(N3CCN(C)CC3)cc(C)c2c1,x,2.6,11.2µM*,x,3.5%,x
O=C(NC(=S)N1CCOCC1)c1ccccc1Cl,2.9,-4.7,0.0%,u,1.26µM*,2.2
CN(C)/C=C/C(=O)c1ccc(Oc2ccccc2)cc1,-3.7,-6.6,x,u,5.01µM*,i
Cc1ccc(CN(C)S(=O)(=O)c2c(C)noc2/C=C/N(C)C)cc1,-14.7,-1.1,0.3%,20.7%,u,-8.4
COc1cc(C(=S)N2CCN(c3ccccc3Cl)CC2)cc(O)c1O,-75.4*,7.4,1.0%,u,u,-174.1*
CC(c1ccccc1)N(C)CC(=O)NC1(C#N)CCCC1 (centres undefined),x,-1.1,x,x,u,x
COc1ccc(-c2cc(C(F)(F)F)nc(-n3cc(Br)cn3)n2)cc1,-6.6,0.7,u,3.2%,0.0%,-4.3
CCN(CC)C(=O)Cn1cc(C(=O)C(=O)NCC2COc3ccccc3O2)c2ccccc21 (centres undefined),-8.0,-0.2,20µM*,u,-2.0%,4.6
C=CCNC(=O)C1CCN(c2nc(C)cc(-c3ccccc3)n2)CC1,15.9,-10.6,25.1µM*,-1.2%,2.0%,-23.1
Cn1c(=S)c2[nH]c(SCCC(C)(C)C)nc2n(C)c1=O,-48.5,-5.5,-3.7%,x,-13.8%,-114.7*
COc1ccc(CCNC(=O)/C=C/c2ccc(C)cc2)cc1OC,-88.8*,-14.3,-1.7%,u,-7.7%,-1.1
CCOC(=O)c1cc(-c2ccccn2)nc2c1c(C)nn2-c1ccc(C)cc1,x,6.3,x,x,-1.9%,x
COc1cc(NC(=S)N[C@H]2CO[C@H]3[C@@H]2OC[C@H]3OC(=O)Nc2ccccc2)cc(OC)c1,x,x,x,x,-15.7%,x
CCOc1ccccc1C(=O)N(Cc1c(F)cccc1Cl)c1ccccn1,x,3.0,x,x,45.3%,x
CCc1ccc2occ(CC(=O)Nc3c(C(=O)c4ccccc4)oc4ccccc34)c2c1,x,-1.8,22.4µM*,x,2.1%,x
COc1ccc(N2CCN(C(=O)CCc3ccccc3OC)CC2)cc1,-13.9,-5.9,0.3%,4.0%,0.0%,-4.2
COc1ccc2nc(C)c(C(=O)Nc3ccc4ccccc4n3)cc2c1,x,-3.6,x,x,-16.5%,x
O=C1CN(C(=O)c2ccccc2F)C(c2ccccc2)c2cc(F)ccc2N1 (centres undefined),6.8,-2.6,-3.0%,u,u,-8.9
COc1ncccc1-c1nnn(-c2ccccc2)n1,17.4,-1.1,-5.3%,u,-20.3%,5.5
SMILES,KCNH2 3.1 inh,LDHA block,ClpP mod,Chronic BCR inh,12-LOX inh,hERG WT inh
COc1ccc(C2CC(=O)NC(SCC(=O)Nc3ccccc3F)=C2C#N)cc1OC (centres undefined),x,1.1,x,x,-10.7%,x
CCN(CC)S(=O)(=O)c1ccc(C(=O)Nc2ccc(C)cc2Br)cc1,x,-0.2,x,x,-41.3%,x
O=C(Nc1ccc(N2CCN(C(=O)c3ccc(Cl)cc3)CC2)cc1)c1ccc(Br)o1,-90.4*,-4.4,-1.5%,-8.8%,u,-6.7
Clc1ccc2nc(-c3ccncc3)cc(-c3ccccc3)c2c1,-6.3,-3.9,-2.5%,-9.3%,9.4%,24.0
CCO/C=N/c1c(C#N)c2c(c(=S)n1C)COC(C)(C)C2,-2.7,-2.6,3.55µM*,8.4%,1.6%,-6.7
Cc1ccc(C(c2nnnn2Cc2ccccc2)N2CCN(Cc3ccccc3)CC2)cc1 (centres undefined),u,2.3,0.7%,u,-3.9%,-77.4*
O=C(CSc1cccs1)NCc1cccs1,x,3.4,x,x,u,x
CCCCOP(=O)(c1ccc(N(C)C)cc1)C(Nc1ccccc1)c1ccccc1 (centres undefined),-95.3*,4.9,-3.8%,u,-28.2%,-4.4
CN(C)c1ccc(/C=C(/NC(=O)c2ccccc2)C(=O)NCCCn2ccnc2)cc1,4.8,-0.5,0.3%,1.1%,x,24.8
Cc1cc(=O)n2[nH]c(-c3ccc(F)cc3)cc2n1,4.8,-0.1,15.8µM*,u,0.0%,2.6
CN(C)c1ccc(/C=C/c2ccc3ncccc3c2)cc1,x,16.7,3.8%,x,x,x
CCCCOCCCNC(=O)CCC(=O)O,x,-12.1,x,x,-16.5%,x
Cc1ccc(C(=O)N[C@@H]2CN(Cc3ccncc3)C[C@H]2CN(C)C)cc1C,x,x,x,x,78.1%,x
CCN(CC)S(=O)(=O)N1CC=C(c2c[nH]c3cccc(C)c23)CC1,x,4.3,x,x,u,x
COc1cc2c(cc1OC)C(c1cccc(Cl)c1Cl)CC(=O)N2 (centres undefined),-6.5,-2.0,1.8%,-21.0%,10.5%,-10.5
COc1ccccc1CN1CC(C(=O)NC2(c3ccccc3)CC2)CCC1=O (centres undefined),6.6,-10.1,31.6µM*,0.2%,4.4%,-4.7
COc1ccc(/C=C2/C(=O)ON=C2c2ccccc2)cc1OC,3.3,-60.1*,-1.3%,u,u,0.7
CCOc1nc(CC(C)C)c2c(c1C#N)CC(C)(C)OC2,15.9,-1.6,x,-27.3%,-5.8%,4.1
Cc1cn2c(=O)c(S(=O)(=O)Nc3ccc(C)c(Cl)c3)c(C)nc2s1,x,-12.7,x,x,-29.9%,x
CCC1(N2CCN(S(=O)(=O)c3ccc(F)cc3F)CC2)CCN(C(=O)C(C)C)C1 (centres undefined),x,x,x,x,3.6%,x
Cc1nc2ccccc2n1C1CCN(CC(=O)Nc2ccccc2Br)CC1,-91.3*,-6.0,x,u,-0.1%,u
CCN(Cc1cccs1)Cc1cc(=O)oc2cc(C)c(C)cc12,x,1.2,x,x,u,x
Cc1ccc(N/N=C/c2cccnc2)cc1,12.1,-3.3,-1.7%,u,39.8µM*,-12.5
CC(=O)Nc1cc(-c2ccccc2N(C)C)cn2c(-c3ccccc3)cnc12,x,3.7,-25.4%,x,44.7µM*,x
COc1ccc(C(CCNCc2ccc(OC(C)C)cc2)c2ccccc2OC)cc1 (centres undefined),-89.7*,-0.3,0.5%,u,u,-88.3*
CCOc1ccc(CNc2cccc(C)c2)cc1,x,4.5,x,x,u,x
